Screen size: about 410,000 compounds; about 3,100 (0.76%) were called active. Calls come from the whole dose curve; as a rule, active = well fitted cell-killing curve with a large enough effect; inactive = no such curve, though single readings can be large or run the other way. What follows is part of a selection rich in actives, with near analogues and random picks from the rest. A call without a number means that no potency is given here.
Experiment: qHTS for Inhibitors of TGF-b: Cytotox Counterscreen
Conditions: HepG2 CAGA-GFP viability, ATP luminescence, 18 h; series mostly up to 46.1 µM
Summary of the method: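 HepG2 CAGA-GFP cells (1000/well, DMEM with 1% FBS) received compound, then TGF-beta at 500 pg/mL final, and were incubated 18 hours at 37 degrees C. Viability was read by CellTiter-Glo luminescence. Media-only wells were set as complete cell-killing and DMSO as no toxicity.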
Potency is the fitted concentration of half-maximal effect.

Compound | Potency
Cc1cccc(OCC(O)CN2CCN(S(=O)(=O)c3ccc(C)cc3C)CC2)c1 (stereo not given) | inactive
CSc1ccccc1-c1nnc(NC(=O)c2ccc3c(c2)OCCO3)o1 | inactive
COc1ccc(C(=O)Nc2cccc(C(=O)OCc3cc(=O)n4c5c(sc4n3)CCCC5)c2)cc1 | inactive
COc1ccccc1NC(=O)C1=C(C)Nc2ncnn2C1c1sccc1C (stereo not given) | inactive
Cc1cccc(-n2ncc(C(=O)N3CCC(C)CC3)c2C2CCN(C(=O)OC(C)(C)C)CC2)c1 | inactive
CC(C)(C)OC(=O)N1CCC(c2c(C(=O)NCc3ccccn3)cnn2-c2ccc(F)cc2)CC1 | inactive
COc1cc(OC)c(OC)cc1/C=C1\C=Cc2ccccc21 | inactive
Cc1ccc(C)c(S(=O)(=O)n2nc(C)c(S(=O)(=O)N3CCC(C)CC3)c2C)c1 | inactive
O=C(CSc1nc(=O)[nH]c2c1CCCC2)Nc1cc(C(F)(F)F)ccc1Cl | inactive
CCOc1ccc2nc(N(CCCN(C)C)C(=O)c3ccc(C(=O)c4ccccc4)cc3)sc2c1 | 15.8 µM (active)
OC(CN=c1sc2ccccc2n1CC(O)COc1ccccc1)COc1ccccc1 (stereo not given) | 14.1 µM (active)
CCCNC(=O)C(CC)n1nc(CC)n2c(cc3oc(C)cc32)c1=O (stereo not given) | inactive
COc1cc(NC(=O)c2cc3ccc4cccnc4c3[nH]2)cc(OC)c1OC | inactive
CC(C)Nc1nc(NCCOc2ccccc2Cl)c2sccc2n1 | inactive
CNS(=O)(=O)c1ccc(NC(=O)Nc2ccc3c(c2)OCO3)cc1 | inactive
Cc1cc(O)ccc1-c1cc(C(=O)NCc2cc(C(F)(F)F)cc(C(F)(F)F)c2)[nH]n1 | 12.6 µM (active)
SCc1nc2ccc(Cl)cc2[nH]1 | inactive
O=C(CCOc1ccccc1)N(Cc1cccnc1)c1nc2ccc(Cl)cc2s1 | inactive
O=C(Nc1cc(C(F)(F)F)ccc1Cl)c1ccc2c(c1)CCN2S(=O)(=O)c1ccccc1 | inactive
N#C/C(=C\c1ccccc1F)c1nc2ccccc2c(=O)[nH]1 | inactive
CN(C)c1ccc(/C=C/c2sc3ccccc3[n+]2CCCCBr)cc1 | inactive
COc1cccc(CNc2nc(NCc3ccccc3OC)nc3ccsc23)c1 | 11.2 µM (active)
Cc1cccc(-c2nnc(SC(C)C(=O)Nc3ccccc3)n2C)c1 (stereo not given) | inactive
O=C1O/C(=C\c2ccc(O)cc2)C(O)=C1c1ccc(O)cc1 | inactive
Cc1ccc(Cn2cnc3c(cnn3C(C)(C)C)c2=O)c(F)c1 | inactive

Compound | Potency
O=C1NC(Nc2nc3ccccc3s2)(C(F)(F)F)C(=O)N1C1CCCCC1 (stereo not given) | 11.2 µM (active)
ClC/C=C/C[n+]1ccccc1Cl | inactive
Cc1ccsc1/C=N/NC(=O)Cc1cc(=O)[nH][nH]1 | inactive
CNCCCOc1cc2nc(N3CCCN(C)CC3)nc(NC3CCN(C)CC3)c2cc1OC | inactive
COC(=O)c1ccc(-c2noc(CN(Cc3ccccn3)CC3CCCO3)n2)cc1 (stereo not given) | inactive
COc1ccc(CN2CCC(=O)c3ccccc3S2(=O)=O)cc1 | inactive
Nc1ccccc1N | inactive
CCc1ccc(NC(=O)CN2C(=O)C(c3ccccc3)=NC23CCCCCC3)cc1 | inactive
Cc1ccccc1C(=O)Nc1sc2c(c1C(=O)N1CCC(C)CC1)CCCC2 | inactive
CCN(CC(=O)Nc1c(F)cccc1F)C(=O)c1ccc(S(=O)(=O)N2CCCCC2)cc1 | inactive
COC(=O)c1scc(-c2ccccc2)c1S(=O)(=O)Nc1ccccc1 | inactive
Nc1nc(N)c(N=O)c(N)n1 | inactive
CCN1/C(=C\c2ccc3ccccc3[n+]2CC)Sc2cc(C)ccc21 | 11.2 µM (active)
Cc1ccc(N2CC(NC(=O)Cc3cccs3)CC2=O)cc1 (stereo not given) | inactive
O=C(Nc1nc2ccc(F)cc2s1)c1nc(SCc2ccccc2F)ncc1Cl | inactive
CCN(CC)S(=O)(=O)c1ccc(N2CCCC2)c(NC(=O)c2ccc([N+](=O)[O-])o2)c1 | inactive
CCCc1cc(-c2nc(-c3ccc(C)cc3)cs2)ccn1 | 10 µM (active)
CCCN(C(=O)Cn1ncc2c([nH]c3ccc(C)cc32)c1=O)c1ccccc1C | inactive
COc1ccc(-c2nc3cc(C)ccn3c2NC2CCCCC2)cc1SC1CCCCC1 | inactive
COCCn1c(SCC(=O)Nc2nc(C)cs2)nnc1C(C)C | 11.2 µM (active)
CCc1ccc(-c2nn(-c3ccccc3)cc2CSC(=N)N)cc1 | 17.8 µM (active)
CN(CCC#N)c1ccc(C=O)cc1 | inactive
O=C(Cc1csc(Nc2nc(=S)[nH]c3ccccc23)n1)NCCCN1CCN(c2cccc(Cl)c2)CC1 | inactive
COc1ccc(-c2nn(CC(=O)Nc3ccccc3F)c3c2cnc2ccc(F)cc23)cc1 | inactive
CCc1ccccc1NC(=O)c1ccc2nc(CCc3ccccc3)oc2c1 | inactive

Compound | Potency
Cc1cnc(NC(=O)c2ccccn2)s1 | 5.01 µM (active)
COc1ccc(N(CC(=O)Nc2cc(OC)cc(OC)c2)S(=O)(=O)c2c(C)n[nH]c2C)cc1 | inactive
OC(CBr)C[n+]1cccc2cc(Br)ccc21 (stereo not given) | inactive
COc1cccc(Cn2c(SCc3ccc(C(=O)N4CCC(C)CC4)cc3)nc3ccncc32)c1 | inactive
CCCCN1C(=O)c2[nH]nc(-c3ccccc3O)c2C1c1cccc(OCc2ccccc2)c1 (stereo not given) | 14.1 µM (active)
COc1ccc(CS(=O)/C(Cl)=C(/Cl)C(=O)Nc2ccc(OC)nc2)cc1 (stereo not given) | 14.1 µM (active)
NNC(=O)c1cnn(-c2ccccc2)c1C(F)(F)F | inactive
CCOC(=O)c1c(NC(=O)/C(C#N)=C/c2ccccc2)sc2c1CCC2 | inactive
CC(=O)c1ccc(NC(=O)C2CCN(S(=O)(=O)c3c(C)noc3/C=C/c3ccc(C)cc3)CC2)cc1 | inactive
COC(=O)c1cc(NC(=O)c2cnc(SC)nc2-c2ccccc2)cc(C(=O)OC)c1 | inactive
CCOC(=O)Nc1ccc2c(c1)N(C(=O)CCCl)c1ccccc1[S@]2=O | 12.6 µM (active)
CS(=O)c1ccc(/C=C2\C=Cc3ccccc32)cc1 (stereo not given) | inactive
CCN1CCCC1CNC(=O)c1ccc2c(c1)NC(=O)/C(=C\c1ccccc1F)S2 (stereo not given) | 15.8 µM (active)
O=C1C=CC(=O)N1c1ccc(N2CCCCC2)cc1 | 17.8 µM (active)
Cc1cccc(CC(=O)N2CC(=O)Nc3ccc(F)cc3C2c2ccccc2)c1 (stereo not given) | inactive
Cc1c(NC(=O)Nc2ccc(F)c(Cl)c2)c(=O)n(-c2ccccc2)n1C | inactive
CCOC(=O)Cn1c(=O)n(-c2ccccc2OC)c2nc(-c3cccc(F)c3)nc(C(N)=O)c21 | inactive
OC[C@@H]1O[C@H](n2cnc3c(SCc4ccccc4)ncnc32)[C@H](O)[C@H]1O | inactive
CC(C)(C)CN1C(=O)C(=O)NC[C@H]1Cc1cccc2ccccc12 | inactive
COc1ccc(C)cc1Nc1nc2ccccc2c2nnc(C)n12 | inactive
O=C(CSc1nnc(CN2CCCC2)n1-c1ccc(F)cc1)c1ccc2c(c1)OCO2 | inactive
CN(C(=N)N)c1ccc(/C=C2\C=Cc3ccccc32)cc1 | inactive
O=C(CN1CCOc2ccccc21)N1CCC(Cc2ccccc2)CC1 | inactive
Brc1cccc[n+]1Cc1cccc(C[n+]2ccccc2Br)c1 | inactive
C(=Nc1ccc(/C=C/c2ccnc3ccccc23)cc1)Nc1ccc(/C=C/c2ccnc3ccccc23)cc1 | inactive

Compound | Potency
O=C(NCc1ccccc1)C1CCN(S(=O)(=O)c2ccc3[nH]c(=O)ccc3c2)CC1 | inactive
COc1ccc(NC(=O)C(=O)NCc2ccco2)cc1 | inactive
COc1ccc(CN2C(CC(=O)Nc3cccnc3)c3ccc(C(F)(F)F)cc3S2(=O)=O)cc1 (stereo not given) | inactive
COc1ccccc1CNC(=O)c1cc(-c2cc(Cl)ccc2C)n[nH]1 | inactive
Cc1ccc2nc(NC(=O)c3nc(SCc4ccccc4F)ncc3Cl)sc2c1 | inactive
Nc1c(C(=O)O)cnn1-c1ccccc1 | 11.2 µM (active)
CN(C)S(=O)(=O)c1ccc(C(=O)N(Cc2cccnc2)c2nc3c(F)cc(F)cc3s2)cc1 | inactive
Cc1cccc(-n2ncc(C(=O)N3CCN(c4ccc(Cl)cc4)CC3)c2C2CCN(C(=O)OC(C)(C)C)CC2)c1 | inactive
COc1ccc(N2CCN(CCNC(=O)c3nnc(Cc4c(F)cccc4Cl)o3)CC2)cc1 | inactive
O=C(CSc1nccn1Cc1ccc(F)cc1)NCc1ccccc1 | inactive
Cc1[nH]n(-c2ccccc2)c(=O)c1CCOC(=O)c1ccc(C(F)(F)F)cc1 | inactive
CCOC(=O)c1c(C)[nH]c(CCC(=O)NCCCN2CCN(c3cc(C)ccc3C)CC2)c1C | inactive
COc1ccccc1-c1nnc(SCC(N)=O)o1 | inactive
O=S1(=O)CCC(NC(=S)SCc2ccccc2Br)C1 (stereo not given) | inactive
CC(C)Cn1c(C2CC(=O)N(c3ccccc3Cl)C2)nc2ccccc21 (stereo not given) | inactive
Cc1ccccc1CN1CCC(CNC(=O)c2cc3ccc4cccnc4c3[nH]2)CC1 | 12.6 µM (active)
CC(=O)c1ccc(NC(=O)COc2ccccc2-c2nc(-c3ccccc3)no2)cc1 | inactive
CCc1ccc(OCC(O)CN2CCN(CCO)CC2)cc1 (stereo not given) | inactive
O=C(O)C1CCC(CNS(=O)(=O)c2ccc(Br)cc2)CC1 (stereo not given) | 15.8 µM (active)
Cc1cccc(CS(=O)(=O)c2ncc(Cl)c(C(=O)Nc3ccc(F)cc3)n2)c1 | 10 µM (active)
Cc1ccc(C)c(Cn2c(=O)n(CCC(=O)NCc3ccc4c(c3)OCO4)c(=O)c3sccc32)c1 | inactive
Cc1nnnn1/C(=C\c1ccccc1)C(=O)OCC(=O)N1CC2(C)CC1CC(C)(C)C2 (stereo not given) | 7.94 µM (active)
Cc1ccc(C)c2sc(NC(=O)c3ccc(S(=O)(=O)N4CCCC4)cc3)nc12 | inactive
Cc1ccc(Nc2ccccc2N)cc1 | inactive
CCc1nnc(NS(=O)(=O)c2ccc(N=Cc3c(C)[nH]n(-c4ccc(C)cc4)c3=O)cc2)s1 | 8.91 µM (active)
